Test results: PubChem BioAssay (Tox21)
Values joined by “and” are separate entries in the source; they are usually repeats but may differ in a detail not shown here. Identical values can stand only once. Results filed as inconclusive are left out. Where a call stands in place of a potency, no number is given. Some structures have more than one record in an assay (separate samples or runs), and their calls can disagree. Active and inactive are the calls of the source. Unless noted, the call rests on the fitted dose curve; in most records, active means well fitted curve in the direction sought with a large enough effect in the repeat runs; inconclusive means weak or mixed curves; inactive means no such curve, though single readings can be large; an effect the other way counts as inactive or inconclusive.

Tests used:
[1] = target: Luciferin 4-monooxygenase (Photinus pyralis) (UniProt P08659); experiment: qHTS assay to identify small molecule inhibitors of firefly luciferase (AID 1224835); further: nearly all actives have a fitted effect of over 25% in size; further: potency means the concentration at half of the fitted maximal effect
Summary of the method: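 Quantitative HTS format; KM concentrations of both substrates. Purified P. pyralis FLuc activity quantified from luminescence images.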

[2] = qHTS assay to identify small molecule agonists of the constitutive androstane receptor (CAR) signaling pathway - cell viability counter screen (AID 1224836); further: nearly all actives have a fitted effect of over 45% in size; further: potency means the concentration at half of the fitted maximal effect
Summary of the method: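 Cell viability multiplexed with the CAR agonist screen: CellTiter-Fluor fluorescence after 23 hr at 37 C. HepG2-CYP2B6-hCAR cells got compounds at 15 concentrations with PK11195 at 0.75 uM final.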

[3] = qHTS assay to identify small molecule antagonists of the constitutive androstane receptor (CAR) signaling pathway - cell viability counter screen (AID 1224837); further: nearly all actives have a fitted effect of over 45% in size; further: potency means the concentration at half of the fitted maximal effect
Summary of the method: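 To flag cytotoxic false antagonists, HepG2 hCAR/CYP2B6-2.2kb cells were treated 23 hr with 15-concentration compound series and 50 nM CITCO at 37 C/5% CO2; CellTiter-Fluor fluorescence was the measured end point.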

[4] = qHTS assay to identify small molecule antagonists of the estrogen related receptor signaling pathway with the pleiotropic PPARgamma coactivator (PGC) from Tox21 10K library - cell viability counter screen (AID 1224840; active means well fitted cell-killing curve with a large enough effect in the repeat runs, not every such curve was filed as active; further: nearly all actives have a fitted effect of over 40% in size; further: potency means the concentration at half of the fitted maximal effect)
Summary of the method: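 Seeded PGC/ERR cells (2,000/well, 6 h, 37 C/5% CO2) get compound by pin tool; 17.5 h incubation at 37 C; CellTiter-Fluor added, 30 min, fluorescence measured.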

[5] = target: Thyrotropin receptor (Homo sapiens) (UniProt P16473); experiment: qHTS assay to identify small molecule agonists of the thyroid stimulating hormone receptor (TSHR) signaling pathway (AID 1224843; calls by dose curve; further: nearly all actives have a fitted effect of over 45% in size)
Summary of the method: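 Compounds are titrated over 15 concentrations, in triplicate, onto TSHR-HEK293 cells seeded at 800/well. Plates sit 30 min at room temperature before cAMP-d2 and anti-cAMP cryptate are added; signal is read after a further hour.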

[6] = qHTS assay to identify small molecule agonists of the hypoxia (HIF-1) signaling pathway - cell viability counter screen (AID 1224844; calls by dose curve; further: nearly all actives have a fitted effect of over 50% in size; further: potency means the concentration at half of the fitted maximal effect)
Summary of the method: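 HRE-bla ME-180; 0.5% dFBS; cpd 17 h, 37C, 5% CO2; CellTiter-Glo lum., 30 min RT, post-FRET read, same wells.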

[7] = target: Nuclear receptor subfamily 1 group I member 3 (Homo sapiens) (UniProt Q14994); experiment: qHTS assay to identify small molecule agonists of the constitutive androstane receptor (CAR) signaling pathway (AID 1224839); further: nearly all actives have a fitted effect of over 15% in size; further: potency means the concentration at half of the fitted maximal effect
Summary of the method: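 Luminescent ONE-Glo read-out after 24 hr, 37 C exposure of double-stable HepG2-CYP2B6-hCAR reporter cells to a 15-point compound series, in the presence of 0.75 uM PK11195 (final).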

[8] = qHTS assay to identify small molecule antagonists of the estrogen related receptor signaling pathway with the pleiotropic PPARgamma coactivator (PGC) from Tox21 10K library (AID 1224841; call rule not given here; further: actives are mostly falling curves and most rising ones were filed inactive; nearly all actives have a fitted effect of over 50% in size; further: potency means the concentration at half of the fitted maximal effect)
Summary of the method: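 Test chemicals dissolved in DMSO were applied to pre-incubated (6 h) PGC/ERR cells at 2,000 cells/well for an 18 h, 37 C treatment; reporter luminescence was then read using One-Glo.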

[9] = qHTS assay to identify small molecule agonists of the estrogen related receptor signaling pathway with the pleiotropic PPARgamma coactivator (PGC) from Tox21 10K library (AID 1224842); further: nearly all actives have a fitted effect of over 15% in size; further: potency means the concentration at half of the fitted maximal effect
Summary of the method: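 PGC/ERR reporter cells (NTP line) were seeded 2,000 per well, rested 6 h at 37 C/5% CO2, then pin-dosed with compounds in DMSO for 18 h at 37 C; luciferase read by One-Glo luminescence after 30 min at room temperature.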

[10] = target: Nuclear receptor subfamily 1 group I member 3 (Homo sapiens) (UniProt Q14994); experiment: qHTS assay to identify small molecule antagonists of the constitutive androstane receptor (CAR) signaling pathway (AID 1224838);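 further: HepG2 cells stably expressing hCAR with CYP2B6 luciferase reporter stimulated by CITCO; nearly all actives have a fitted effect of over 40% in size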; further: potency means the concentration at half of the fitted maximal effect
Summary of the method: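 Human hepatoma HepG2 cells expressing hCAR and a CYP2B6 promoter (2.2 kb) luciferase construct; compound titration (15 points) with 50 nM CITCO final, 24 h at 37 C/5% CO2; luminescence via ONE-Glo after 30 min at room temperature.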

Nuclear receptor subfamily 1 group I member 3 (Homo sapiens), sequence (Q14994 whole entry, looked up): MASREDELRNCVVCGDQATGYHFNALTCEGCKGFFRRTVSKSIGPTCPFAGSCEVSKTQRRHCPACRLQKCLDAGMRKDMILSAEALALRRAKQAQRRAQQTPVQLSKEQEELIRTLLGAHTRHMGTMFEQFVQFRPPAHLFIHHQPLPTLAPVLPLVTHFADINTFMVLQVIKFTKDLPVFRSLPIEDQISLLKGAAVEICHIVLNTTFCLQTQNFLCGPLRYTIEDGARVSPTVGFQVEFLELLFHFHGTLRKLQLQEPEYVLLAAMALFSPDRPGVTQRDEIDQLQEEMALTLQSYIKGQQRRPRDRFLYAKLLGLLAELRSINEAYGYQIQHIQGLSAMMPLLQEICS
Thyrotropin receptor (Homo sapiens), sequence (P16473 whole entry, looked up): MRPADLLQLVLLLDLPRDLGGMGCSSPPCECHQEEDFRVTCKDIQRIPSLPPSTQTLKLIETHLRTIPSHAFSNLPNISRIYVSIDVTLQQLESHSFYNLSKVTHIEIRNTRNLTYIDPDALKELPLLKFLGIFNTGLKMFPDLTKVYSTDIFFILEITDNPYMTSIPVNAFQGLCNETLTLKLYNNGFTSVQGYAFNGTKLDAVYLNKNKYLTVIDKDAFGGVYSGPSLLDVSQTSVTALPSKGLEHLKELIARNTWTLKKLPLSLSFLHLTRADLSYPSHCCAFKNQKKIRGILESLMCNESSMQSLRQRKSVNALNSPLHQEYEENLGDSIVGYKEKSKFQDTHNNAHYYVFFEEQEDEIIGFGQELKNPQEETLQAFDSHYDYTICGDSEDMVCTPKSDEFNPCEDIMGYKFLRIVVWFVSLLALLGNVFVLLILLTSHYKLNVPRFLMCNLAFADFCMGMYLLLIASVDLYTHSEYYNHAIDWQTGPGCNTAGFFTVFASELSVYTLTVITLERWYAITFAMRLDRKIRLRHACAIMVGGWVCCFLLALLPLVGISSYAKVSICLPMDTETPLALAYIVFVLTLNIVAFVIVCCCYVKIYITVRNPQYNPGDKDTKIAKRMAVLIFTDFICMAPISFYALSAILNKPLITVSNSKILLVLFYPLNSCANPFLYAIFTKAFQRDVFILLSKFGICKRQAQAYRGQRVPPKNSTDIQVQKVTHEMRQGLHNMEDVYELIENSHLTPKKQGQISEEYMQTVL
Luciferin 4-monooxygenase (Photinus pyralis), sequence (P08659 whole entry, looked up): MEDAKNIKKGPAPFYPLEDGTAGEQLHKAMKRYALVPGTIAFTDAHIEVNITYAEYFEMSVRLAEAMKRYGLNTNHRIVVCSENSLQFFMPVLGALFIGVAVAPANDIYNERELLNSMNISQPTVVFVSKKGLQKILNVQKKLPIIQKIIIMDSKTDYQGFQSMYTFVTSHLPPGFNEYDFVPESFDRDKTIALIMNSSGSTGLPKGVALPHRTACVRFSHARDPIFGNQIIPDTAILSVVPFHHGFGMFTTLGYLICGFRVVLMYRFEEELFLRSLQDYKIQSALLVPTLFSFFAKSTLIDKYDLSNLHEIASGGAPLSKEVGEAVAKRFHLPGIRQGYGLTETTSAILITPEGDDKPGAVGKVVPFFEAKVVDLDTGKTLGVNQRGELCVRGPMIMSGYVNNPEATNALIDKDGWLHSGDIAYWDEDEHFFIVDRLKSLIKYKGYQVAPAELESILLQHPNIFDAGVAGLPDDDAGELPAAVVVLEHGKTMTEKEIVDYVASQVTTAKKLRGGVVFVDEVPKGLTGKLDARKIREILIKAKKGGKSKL

Row | Structure (SMILES) | Potency [1] | Potency [2] | Potency [3] | Potency [4] | Potency [5] | Potency [6] | Potency [7] | Potency [8] | Potency [9] | Potency [10]
1 | CC(N)=O | inactive | inactive | inactive | inactive | inactive | inactive |  |  |  | 
2 | CCn1cc(C(=O)O)c(=O)c2cc(F)c(N3CCNC(C)C3)c(F)c21 (stereo not drawn) | inactive | inactive | inactive | inactive | inactive | inactive | inactive | inactive | inactive | 
3 | CNC1(C)C2CCC(C2)C1(C)C (stereo not drawn) | inactive | inactive | inactive | inactive | inactive | inactive | inactive | inactive | inactive | 
4 | O=C1CC2(CCCC2)CC(=O)N1CCCCN1CCN(c2ncccn2)CC1 | inactive | inactive | inactive | inactive | inactive | 4.36 µM (active) and inactive | inactive | 19.3 µM (active) and inactive | inactive | 
5 | CC1COc2c(N3CCN(C)CC3)c(F)cc3c(=O)c(C(=O)O)cn1c23 (stereo not drawn) | inactive | inactive | inactive | inactive | inactive | inactive |  |  |  | 
6 | O=C(O)c1cn(-c2ccc(F)cc2)c2cc(N3CCNCC3)c(F)cc2c1=O | inactive | inactive | inactive | inactive | inactive | inactive |  |  |  | 
7 | Cc1scc2c1N(C(=O)CN1CCN(C)CC1)c1ccccc1NC2=O | inactive | inactive | inactive | inactive | inactive | inactive | inactive |  |  | 
8 | CCCCCCC(O)CCCCCCCCCCC(=O)O (stereo not drawn) | inactive | inactive | inactive | inactive | inactive | inactive | inactive | inactive | inactive | 
9 | CC(C)(C)NCC(O)COc1ccccc1OCC1CCCO1 (stereo not drawn) | inactive | inactive | inactive | inactive | inactive | inactive | inactive | inactive | inactive | 
10 | CCCNC(C)C(=O)Nc1ccccc1C (stereo not drawn) | inactive | inactive | inactive | inactive | inactive | inactive | inactive |  |  | 
11 | CC[C@]1(O)C[C@@H]2CN(CCc3c([nH]c4ccccc34)[C@@](C(=O)OC)(c3cc4c(cc3OC)N(C)[C@H]3[C@@](O)(C(=O)OC)[C@H](OC(C)=O)[C@]5(CC)C=CCN6CC[C@]43[C@@H]65)C2)C1 | inactive | 1.19 µM (active) and 2.98 µM (active) | 2.66 µM (active) and 4.22 µM (active) | inactive | inactive | inactive |  |  | inactive | 
12 | Cc1cccc([N+](=O)[O-])c1C(=O)O | inactive | inactive | inactive | inactive | inactive | inactive | inactive | inactive | inactive | 
13 | CC[C@H]1CN2CCc3cc(OC)c(OC)cc3[C@@H]2C[C@@H]1C[C@H]1NCCc2cc(OC)c(OC)cc21 | inactive | 24.4 nM (active) and 150 nM (active) | 27.4 nM (active) and 133 nM (active) | 24.4 nM (active) and 168 nM (active) |  | inactive | inactive |  |  | 54.6 nM (active) and 237 nM (active)
14 | CC(C)CCOCc1ccccc1 |  | inactive | inactive | inactive | inactive | inactive | inactive | inactive | inactive | inactive
15 | CC1=CC(=O)c2ccccc2C1=O | inactive |  |  | inactive |  | 21.9 µM (active) and inactive | inactive | 30.6 µM (active) | inactive | 30.6 µM (active)
16 | Clc1ccc2c(c1)C(N1CCNCC1)=Nc1ccccc1O2 | inactive |  |  | inactive | inactive | inactive |  |  |  | 
17 | Nc1nc(=S)c2[nH]cnc2[nH]1 | inactive |  | 11.9 µM (active) and 4.86 µM (active) | inactive | inactive |  | inactive |  |  | 
18 | CC(C)CCOC(=O)c1ccc(N(C)C)cc1 |  | inactive | inactive | inactive | inactive | inactive | 13.3 µM (active) | inactive | 10.6 µM (active) | inactive
19 | COC(=O)/C=C/c1ccccc1 |  | inactive | inactive | inactive | inactive | inactive | inactive |  |  | inactive
20 | NC(=Nc1ccccc1)Nc1ccccc1 | inactive | 3.86 µM (active) |  | inactive | inactive | inactive |  | inactive |  | 
21 | Oc1c(Cl)cc(Cl)cc1Sc1cc(Cl)cc(Cl)c1O | inactive | inactive |  |  | inactive | 19.5 µM (active) and 24.5 µM (active) and inactive | inactive |  | inactive | 
22 | O=C(O)CP(=O)(O)O |  | inactive | inactive | inactive | inactive | inactive | inactive |  |  | inactive
23 | CC(=O)Nc1ccc(C(=O)CCl)cc1 | inactive | inactive | inactive | inactive | inactive | inactive and 11 µM (active) |  |  |  | 
24 | NCCO | inactive | inactive | inactive | inactive | inactive | inactive |  |  |  | 
25 | Nc1ccc(O)cc1 | 65.7 µM (active) and inactive |  |  | 35.7 µM (active) and inactive | inactive | 50.9 µM (active) and inactive |  | 45 µM (active) and inactive | inactive | 
